This is an account of results in PubChem BioAssay (NCI).

Common to all, as to experiment: NCI-60 one-dose screen, 48 h (100 = growth as untreated, 0 = no growth, -100 = all killed)
What all share (settings): 10 µM unless noted

Test [1] concerns NCI-H23 lung.
The test system of test [2] is NCI-H226 lung.
The subject of test [3] is NCI-H322M lung.
The test system of test [4] is HOP-62 NSCLC.
Test [5] relates to NCI-H460 lung.
Test [6] has as its system HOP-92 NSCLC.
Test [7] deals with NCI-H522 lung.
In test [8] the test system is A549/ATCC NSCLC.
Test [9] has as its system 786-0 renal.
Test [10] has as its system COLO 205 colon.
The subject of test [11] is DU-145 prostate.
Test [12] has as its system K-562 leukemia.
Test [13] relates to MALME-3M melanoma.
Test [14] deals with MDA-MB-231 breast.
In test [15] the test system is SF-268 CNS.
In test [16] the test system is SF-295 CNS.
Test [17] relates to SF-539 CNS.
Test [18] relates to UACC-257 melanoma.
Test [19] has as its system M14 melanoma.
The test system of test [20] is RXF 393 renal.

This is part of a sample that, as a whole, favours compounds with a hit. Of some 83,000 tested, about 20% had one in any assay.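 How to read the values: 0–100, growth inhibition (40 = 60% inhibited); 0, no net growth; -100 to 0, cell death (-40 = 40% of starting cells died; -100 = all dead).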 Unmarked numbers belong to inactive results. Activity calls are given as the source filed them. The calls were made as follows: active = growth percent below 10; inactive = the rest.

As to `CC(C)Sc1nc(NN)c(C#N)c(-c2ccccc2)n1`, the growth in [1] is 100%; in test [2], 100%; in test [3], 91.1%; in test [4], 102%; in [5] it was 98.6%; in test [6], 83.5%. Moreover, the growth is 94.7% in test [7]; 102% in test [8]; 97.8% in test [9]; 114% in test [10]; 108% in test [11]; 101% in [12]. Moreover, the growth in test [13] is 95.7%; in test [14] it was 99.3%; in test [15] it was 100%; in [16], 98.7%; in test [17], 89.9%; in test [18], 102%. For the same compound, the growth in test [19] was 108%.
Consider `Cn1ncc2c(Nc3ccccc3Cl)nc(Cl)nc21`, for which the growth in test [1] was 100%; in test [2] it was 88.4%; in test [3] it was 87.3%; in [4], 98.2%; in [5], 114%; in test [6], 72.8%. Besides, the growth is 40.5% in test [7]; 103% in [8]; 103% in [9]; 127% in test [10]; 139% in [11]; 122% in test [13]. Besides, the growth was 87% in [14]; 114% in [15]; 103% in [16]; 102% in test [17]; 128% in test [18].
`COc1ccc(C(=O)c2cc3c(N)c(C(=O)Nc4cccc5ccccc45)sc3nc2C)cc1`: the growth in test [1] is 30.7%; in [2], 47.4%; in test [3], 51.4%; in [4], 30.2%; in test [5], 3.06% (active); in test [6], 44.5%. Besides, the growth was -28.8% (active) in test [7]; 17.6% in [8]; 31.6% in [9]; -37.7% (active) in [10]; 9.48% (active) in test [11]; 7.36% (active) in test [12]. The growth in test [13] is 55%; in [14], 15.7%; in [15], 29.1%; in test [16], 19.7%; in [17] it was -9.85% (active); in test [18], 55.8%. In addition, the growth in [19] was 11.6%.
As for `COc1ccc(/C=C/c2n[nH]c3ccc(N4CCOC4=O)cc23)cc1`, the growth in [1] is 12.4%; in [2], 6.06% (active); in [3] it was 8.47% (active); in test [4], -1.37% (active); in test [5] it was 1.61% (active); in test [6], -8.15% (active). Besides, the growth was 51.3% in test [7]; 1.87% (active) in [8]; 11.3% in test [9]; -17.4% (active) in test [10]; 14.7% in [11]; 59.9% in test [13]. Also, the growth in test [14] is 14.6%; in test [15] it was 13%; in [16], 32.8%; in test [17], -1.43% (active); in [18], 38.4%; in [19], 26.9%.
Regarding `COc1cc(CCNc2nc3cc(N)cc(N)c3nc2-c2ccccc2)cc(OC)c1`, the growth in [1] was 19.3%; in test [2], 90.5%; in test [3] it was 23.8%; in test [4], -35.1% (active); in [5], 34.1%; in test [6], -71.2% (active). Besides, the growth was -65.1% (active) in test [7]; 78.3% in test [8]; -60% (active) in test [9]; 85.7% in [11]; -71.2% (active) in test [12]; -66.4% (active) in test [13]. Besides, the growth is -22.6% (active) in test [14]; -64.4% (active) in [20]; 7.74% (active) in test [15]; 60.8% in test [16]; -31.7% (active) in test [17]; 88.9% in test [18]. Besides, in test [19], the growth is -32.8% (active).
Regarding `CCN(CCNc1cc(OC)cc2cccnc12)CCc1ccccc1`, the growth in test [1] was 78.1%; in test [2], 86.2%; in test [3], 108%; in test [4], 64.9%; in test [5] it was 86%; in [6], 77.2%. Further, the growth in test [7] is 63.7%; in test [8], 74.4%; in test [9], 87.2%; in test [10] it was 68.8%; in test [11], 101%; in test [13] it was 108%. Also, the growth in [14] was 70.7%; in [15] it was 84%; in test [16] it was 83.5%; in test [17], 97.6%; in test [18], 77.8%; in test [19], 93.4%.
As for `COc1ccncc1C#Cc1cncc(C(=O)Nc2ccc(CN3CCN(C)CC3)c(C(F)(F)F)c2)c1`, the growth in [1] is 28%; in test [2], 3.6% (active); in test [3] it was 37.3%; in [4], 38.9%; in [5], 8.17% (active); in [6], -2.19% (active). In addition, the growth in test [7] was 30.9%; in test [8] it was 36.9%; in test [9], 46.9%; in test [11], 35.4%; in [12] it was 5.84% (active); in test [13], -28% (active). Further, the growth in test [14] is 9.91% (active); in test [15] it was 39.8%; in test [16] it was 49.7%; in [17] it was 1.56% (active); in [18] it was 46.5%.
With `N/C(=N\N=C\c1cc2ccccc2s1)N/N=C/c1cc2ccccc2s1`, the growth in [1] is 103%; in test [2], 99.5%; in test [3] it was 108%; in [4], 110%; in test [5], 102%; in test [6], 97%. For the same compound, the growth is 91.8% in test [7]; 106% in test [8]; 5.55% (active) in [9]; 115% in [11]; 97.5% in [12]; 102% in [13]. In addition, the growth in test [14] is 95.4%; in test [15], 102%; in test [16], 103%; in [17] it was 101%; in test [18], 98.1%; in test [19], -56.3% (active).
On to `CC1(C)CN(c2cnc(C(=O)Nc3cc(F)cc4cccnc34)cn2)CCN1`, for which the growth in test [1] is 88.8%; in test [2], 92.7%; in [3], 85.4%; in test [4], 91.8%; in test [5], 82.5%; in test [6], 64.6%. Moreover, the growth is 41% in [7]; 92.5% in test [8]; 78.9% in test [9]; 101% in [11]; 36.3% in [12]; 47.5% in test [13]. For the same compound, the growth in [14] is 58%; in [15] it was 74.6%; in [16] it was 97.8%; in test [17], 83.7%; in [18] it was 93.5%; in [19], 70.8%.
